Shown are actives, neighbours in structure and some others; about 4.1% of the full set was active somewhere.
Peg3 promoter: Peg3 promoter activity inhibition; HeLa PEG-Prom luciferase reporter, luminescence, overnight; inhibition, % at 20 µM; actives 1.7% (n = 360,000); AID 588405;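 active = inhibition of at least 50% at 20 µM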
TRPM1 prom inh: MITF TRPM1 promoter inhibition in SK-MEL-5 cells. inhibition, % at 12.5 µM. AID 488899. SK-MEL-5 TRPM1 promoter luciferase, 24 h. actives 0.83% (n = 330,000);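 active = mean inhibition across replicates of 60% or more, whatever share of single replicates reaches that level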
Shn3 3UTR inh: Schnurri-3 reporter inhibition in Clone20 osteoblasts | Clone20 osteoblast Shn3 3'UTR firefly luciferase, 24 h | inhibition, % at 12.5 µM | actives 0.52% (n = 360,000) | AID 588674;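 active = mean inhibition of at least 75% with every replicate also reaching 75%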;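 note: 0% = median of neutral control wells and 100% = pilot-screen positive control compound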
EBV LMP1 NFkB: Epstein-Barr LMP1 NF-kappaB reporter inhibition. LMP1-induced NF-kappaB luciferase reporter cells, luminescence. AID 504558. actives 0.69% (n = 350,000). inhibition, % at 12.5 µM; in the data active = inhibition above about 41%;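 note: 0% = neutral control wells and 100% = reference inhibitor control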
TROY signal inh: inhibitors of TROY-dependent NF-kB signaling. Q293 LMP1-TROYcd NF-kB luciferase reporter, 4 h. inhibition, % at 10 µM. actives 0.98% (n = 360,000). AID 1347056;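 active = compounds whose plate-normalised and pattern-corrected inhibition of the luciferase reporter signal at the single screening dose is 50% or more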
TWEAK-Fn14 inh: blocks TWEAK-Fn14 interaction in a reporter cell assay; AID 1159606; inhibition, % at 10 µM; TWEAK-stimulated Fn14 reporter cells, luciferase luminescence, 8 h; actives 2% (n = 360,000); in the data active = inhibition above about 50%
Active calls of the source: *.

For COCCN(C(=O)CSc1nnc(-c2cccc(F)c2)n1N)c1c(N)n(CC(C)C)c(=O)[nH]c1=O the results were Peg3 promoter 3, TRPM1 prom inh -2, Shn3 3UTR inh 4, EBV LMP1 NFkB 2, TROY signal inh -9 and TWEAK-Fn14 inh -9.
Screening Cc1cccc(C(=O)Nc2ccc(C(=O)N/N=C/c3ccc(C)o3)cc2)c1 returned Peg3 promoter 8, TRPM1 prom inh 4, Shn3 3UTR inh 7, EBV LMP1 NFkB 1, TROY signal inh -76 and TWEAK-Fn14 inh 8.
For COC(=O)c1sccc1NC(=O)c1cc(-c2ccc(C)cc2)nc2ccccc12 the results were Peg3 promoter -14, TRPM1 prom inh 5, Shn3 3UTR inh -9, EBV LMP1 NFkB -1, TROY signal inh -13 and TWEAK-Fn14 inh 98*.
Cc1ccc(NC(=O)c2ccc(C)cc2)cc1 was read as Peg3 promoter -175, TRPM1 prom inh -32, Shn3 3UTR inh -61, EBV LMP1 NFkB -7, TROY signal inh 4 and TWEAK-Fn14 inh 59*.
Screening O=C1CSc2ccc(C(=O)Nc3cccc(S(=O)(=O)Nc4ccc(Br)cc4)c3)cc2N1 returned Peg3 promoter 31, TRPM1 prom inh 33, Shn3 3UTR inh 85, EBV LMP1 NFkB 15, TROY signal inh 82* and TWEAK-Fn14 inh 98*.
For Cc1ccc(C(=O)COC(=O)c2cccs2)cc1 the results were Peg3 promoter -107, TRPM1 prom inh -52, Shn3 3UTR inh -33, EBV LMP1 NFkB -25, TROY signal inh 59* and TWEAK-Fn14 inh 43.
`COCCN(C(=O)COC(=O)c1ccc(C)s1)c1c(N)n(Cc2ccccc2)c(=O)[nH]c1=O` gave Peg3 promoter -6, TRPM1 prom inh -18, Shn3 3UTR inh 3, EBV LMP1 NFkB -8, TROY signal inh -26 and TWEAK-Fn14 inh 9.
Screening CCOC(=O)c1[nH]cnc1C(=O)NC1CCN(C(=O)OC(C)(C)C)CC1 returned Peg3 promoter -39, TRPM1 prom inh 4, Shn3 3UTR inh 6, EBV LMP1 NFkB 9, TROY signal inh 5 and TWEAK-Fn14 inh 0.
`NC(=O)c1cc2cc(Br)ccc2o/c1=N/NC(=O)c1cccc(F)c1` gave Peg3 promoter 5, TRPM1 prom inh -35, Shn3 3UTR inh 2, TROY signal inh -2 and TWEAK-Fn14 inh -26.
For Cc1ccc(-c2nc(N3CCN(C)CC3)c3ccccc3n2)cc1 the results were Peg3 promoter -7, TRPM1 prom inh 6, Shn3 3UTR inh -1, EBV LMP1 NFkB -10, TROY signal inh -36 and TWEAK-Fn14 inh -71.
For N#C/C(=C/c1ccc(Sc2nc3ccccc3[nH]2)o1)c1cccc(F)c1 the results were Peg3 promoter 36, TRPM1 prom inh 20, Shn3 3UTR inh 30, EBV LMP1 NFkB 11, TROY signal inh 55* and TWEAK-Fn14 inh 10.
O=C1C(Cl)=C(NCCN2CCOCC2)C(=O)c2ccccc21 was read as Peg3 promoter -23, TRPM1 prom inh 69*, Shn3 3UTR inh 11, EBV LMP1 NFkB 8, TROY signal inh -5 and TWEAK-Fn14 inh 22.
Screening O=[N+]([O-])c1ccc(N=Nc2c(Cl)cc(O)cc2Cl)cc1 returned Peg3 promoter 72*, TRPM1 prom inh 18, Shn3 3UTR inh 72, EBV LMP1 NFkB 35, TROY signal inh 27 and TWEAK-Fn14 inh 87*.
COc1ccc(C(=O)NNC(=O)C23CC4CC(CC(C4)C2)C3)cc1OC was read as Peg3 promoter -9, TRPM1 prom inh 0, Shn3 3UTR inh -8, EBV LMP1 NFkB -4, TROY signal inh -8 and TWEAK-Fn14 inh 1.
For COc1ccc2nc(N=NC3=C(O)CC(C)(C)CC3=O)sc2c1 the results were Peg3 promoter 22, TRPM1 prom inh 64*, Shn3 3UTR inh -31, EBV LMP1 NFkB 13, TROY signal inh 33 and TWEAK-Fn14 inh 13.
`N#C/C(=C\c1ccncc1)c1nc2ccccc2o1` gave Peg3 promoter 12, Shn3 3UTR inh -37, TROY signal inh -17 and TWEAK-Fn14 inh -18.
CN1CCc2c(sc3nc(SCC(N)=O)n(-c4ccc(Cl)cc4)c(=O)c23)C1 was read as Peg3 promoter -4, Shn3 3UTR inh -28, EBV LMP1 NFkB -10, TROY signal inh -8 and TWEAK-Fn14 inh -3.
COc1cccc(C(=O)NC(=S)Nn2cnnc2)c1OC was read as Peg3 promoter -9, TRPM1 prom inh -2, Shn3 3UTR inh 3, EBV LMP1 NFkB 3, TROY signal inh 4 and TWEAK-Fn14 inh 57*.
